About 83,000 compounds went through this panel and 20% of them were active in at least one assay; those are over-represented in the sample as a whole.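 Single-concentration screen, 48 h exposure, 96-well plates. Endpoint: percent growth. Below 10 = active.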 Values without a mark were called inactive. Activity calls are given as the source filed them.

This passage reports growth results from PubChem BioAssay (NCI).

Experiment in all cases: NCI-60 one-dose screen, 48 h (100 = growth as untreated, 0 = no growth, -100 = all killed)
In assay [1] the test system is SR leukemia. To be noted: 10 µM unless noted.
Assay [2] relates to RPMI-8226 leukemia. To be noted: 10 µM unless noted.
In assay [3] the test system is OVCAR-8 ovarian. To be noted: 10 µM unless noted.
The test system of assay [4] is OVCAR-5 ovarian. To be noted: 10 µM unless noted.
The test system of assay [5] is OVCAR-4 ovarian. To be noted: 10 µM unless noted.
The subject of assay [6] is SK-OV-3 ovarian. To be noted: 10 µM unless noted.
The test system of assay [7] is IGROV1 ovarian. The note with it: 10 µM unless noted.
The test system of assay [8] is OVCAR-3 ovarian. The note with it: 10 µM unless noted.
Assay [9] has as its system NCI/ADR-RES ovarian. To be noted: 10 µM unless noted.
Assay [10] concerns T-47D breast. To be noted: 10 µM unless noted.
Assay [11] relates to BT-549 breast. To be noted: 10 µM unless noted.
The test system of assay [12] is MDA-MB-435 melanoma. The note with it: 10 µM unless noted.
The subject of assay [13] is SW-620 colon. To be noted: 10 µM unless noted.
For assay [14], the system named is MCF7 breast. To be noted: 10 µM unless noted.
The subject of assay [15] is HCT-116 colon. To be noted: 10 µM unless noted.
Assay [16] relates to KM12 colon. The note with it: 10 µM unless noted.
For assay [17], the system named is HCC-2998 colon. To be noted: 10 µM.

Regarding `COc1cc(N2CCC(N(C)C)CC2)ccc1Nc1ncc(Cl)c(Nc2ccccc2P(C)(C)=O)n1`, the growth in assay [1] was 6.79% (active); in assay [2] it was 27.9%; in assay [3] it was 4.01% (active); in assay [4] it was 1.36% (active); in assay [5], 18.2%; in assay [6], -77.7% (active). Further, the growth in [7] was -24.5% (active); in assay [8], 16.3%; in assay [9], 78.1%; in [10], 56.2%; in [11], -14.1% (active); in assay [12], 23.5%. The growth in assay [13] was -1.28% (active); in [14], 33.1%; in [15], -19.6% (active); in assay [16], -1.59% (active).
In the case of `CC(=O)c1cnc2ccc(-c3cc(Cl)c(O)c(Cl)c3)nc2c1NC1CCC(CN(C)C)CC1` (configuration not stated), the growth in [1] is -16% [2.5 µM] (active); in [2] it was -24.3% [2.5 µM] (active); in assay [3] it was -22.9% [2.5 µM] (active); in [4], 2.38% [2.5 µM] (active); in assay [5], -9.08% [2.5 µM] (active); in assay [6], -32.6% [2.5 µM] (active). The growth is -17.3% [2.5 µM] (active) in assay [7]; 2.02% [2.5 µM] (active) in [8]; -13.7% [2.5 µM] (active) in assay [9]; -22.9% [2.5 µM] (active) in assay [10]; -44.9% [2.5 µM] (active) in [11]; -37.2% [2.5 µM] (active) in assay [12]. Besides, the growth is 6.12% [2.5 µM] (active) in assay [13], -4.22% [2.5 µM] (active) in assay [14], -2.49% [2.5 µM] (active) in [15] and -2.64% [2.5 µM] (active) in [16].
Regarding `C[C@@H]1COCCN1c1cc(C2([S@](C)(=N)=O)CC2)nc(-c2ccnc3[nH]ccc23)n1`, the growth in assay [1] was 7.14% (active); in assay [2], 32.4%; in [3] it was 30.7%; in assay [4], 34.5%; in [5], 30.3%; in assay [6] it was 4.16% (active). In addition, the growth was 17.7% in assay [7]; 31.7% in assay [8]; 80.4% in assay [9]; 21.4% in [10]; 27.2% in assay [11]; 31% in assay [12]. Also, the growth is 43.7% in assay [13], 14.4% in assay [14], 35.5% in [15] and 21.4% in assay [16].
`O=C(O)C1(Cc2cccc(Nc3nccs3)n2)CCC(Oc2cccc(Cl)c2F)CC1` (configuration not stated): the growth in assay [1] is 47.5%; in [2] it was 59.8%; in assay [3], 56.6%; in [4], 80.1%; in assay [5] it was 106%; in assay [6], 62.7%. Besides, the growth is 76.7% in assay [7]; 71.2% in assay [8]; 46.4% in assay [9]; 50.9% in [10]; 84.4% in assay [11]; 49.6% in [12]. Also, the growth was 74.9% in assay [13], 46.7% in assay [14], 95.3% in [17] and 19.3% in assay [16].
With `O=C(Nc1ccc(-c2ccnc(Nc3ccc(N4CCOCC4)cc3)n2)cc1)[C@@H]1CCCN1`, the growth in [1] is 4.92% (active); in assay [2], 57%; in [3], 72.2%; in [4] it was 76.8%; in [5] it was 71.4%; in assay [6], 42.6%. Further, the growth in [7] was 60.8%; in assay [8], 76.5%; in assay [9], 87.3%; in assay [10], 56.1%; in assay [11] it was 50.9%; in [12] it was 57.7%. The growth is 76.6% in [13], 58% in assay [14], 34.1% in assay [15] and 35.6% in assay [16].
For `O=C(c1ccc(F)c(F)c1Nc1ccc(I)cc1F)N1CC(O)([C@@H]2CCCCN2)C1`, the growth was -15.2% (active) in assay [1]; 26.7% in [2]; 47.9% in [3]; 7.14% (active) in [4]; 27.8% in assay [5]; 29.2% in [6]. In addition, the growth in assay [7] was 2.25% (active); in assay [8], 58.7%; in assay [9] it was 39.7%; in assay [10], 11.8%; in assay [11] it was 47.1%; in assay [12], 21%. Moreover, the growth was 17.5% in assay [13], 14.1% in assay [14], -51.9% (active) in assay [17] and 12.1% in assay [16].
For `CN(C[C@@H]1COCCO1)S(=O)(=O)Nc1ccc2ccc3ncc(-c4cnn(C)c4)cc3c(=O)c2c1`, the growth in assay [1] is 13.1%; in assay [2], 38.5%; in assay [3], 31.3%; in assay [4] it was 55.2%; in assay [5], 38.2%; in assay [6] it was 1.71% (active). Besides, the growth in assay [7] was 11.5%; in assay [8] it was 55.4%; in [9] it was 52.1%; in assay [10], 15.9%; in assay [11] it was 28.1%; in assay [12], 44.7%. Moreover, the growth was 37% in [13], 36.3% in assay [14], 74.1% in assay [17] and 10.2% in assay [16].
As for `CN(C)C1CCN(C(=O)c2ccc(NC(=O)Nc3ccc(-c4nc(N5CCOCC5)nc(N5CCOCC5)n4)cc3)cc2)CC1`, the growth in assay [1] is 3.59% [2.5 µM] (active); in assay [2] it was -2.37% [2.5 µM] (active); in assay [3], -20.9% [2.5 µM] (active); in assay [4], -2.63% [2.5 µM] (active); in assay [5], -29.9% [2.5 µM] (active); in assay [6], -51.9% [2.5 µM] (active). Further, the growth in [7] is -54.8% [2.5 µM] (active); in assay [8], 2.07% [2.5 µM] (active); in assay [9], 95.6% [2.5 µM]; in assay [10] it was -45.3% [2.5 µM] (active); in assay [11], -10.1% [2.5 µM] (active); in assay [12], -16.6% [2.5 µM] (active). Moreover, the growth in assay [13] is 8.13% [2.5 µM] (active); in assay [15], 12.8% [2.5 µM]; in assay [16], 5.58% [2.5 µM] (active).
`ClCc1ccc(-c2ccc(Cn3cnc4c(Cl)nc(Cl)nc43)cc2)cc1`: the growth is 8.65% (active) in assay [1]; -47.4% (active) in assay [2]; -40% (active) in assay [3]; 57.8% in assay [4]; 21.7% in assay [5]; 87.8% in assay [6]. Besides, the growth in assay [7] was -64.4% (active); in assay [8] it was -93.1% (active); in [9] it was 20.8%; in [10], -23.5% (active); in [12] it was 4.56% (active); in assay [13], -31.6% (active). The growth was -31.8% (active) in assay [14], -59.6% (active) in assay [15] and -66.9% (active) in assay [16].
